# Test results from PubChem BioAssay (NCATS).
# Results filed as inconclusive are left out. Values without a mark were called inactive. Active and inactive are the calls of the source. Calls follow the shape of the dose curve; as a rule, active = well fitted cell-killing curve with a large enough effect; inconclusive = small, poorly fitted or top-dose-only effect; inactive = no such curve, though single readings can be large or run the other way.
# Experiment: qHTS of pediatric cancer cell lines to identify multiple opportunities for drug repurposing: Primary screen for Rh30 cells (AID 1347107); also: nearly all actives have a fitted effect of over 75% in size
# Conditions: Rh30 rhabdomyosarcoma viability, CellTiter-Glo luminescence, 48 h; series mostly up to 46 µM; activity change, negative = cytotoxic: at the top concentration
# From the text: Drug repurposing or repositioning has been offered as a strategy for drug development in oncology programs. This approach has special potential for childhood cancers and other rare or orphan diseases, where the expected return on new drug development has been a disincentive to pharmaceuticals.
# In this project we exploit the poly-pharmacology of drugs to discover new indications via phenotypic screening of a panel of 19 well-characterized cell lines derived from solid tumors seen in children and adolescents. The goal is to identify approved drugs with previously unrecognized anticancer properties that has the potential to reveal new mechanisms and biological processes involved in carcinogenesis or drug resistance. We employed a titration-based paradigm (quantitative high-throughput screening or qHTS), where all compounds were tested at multiple concentrations for their effect on cell viability. Concentration-response curves (CRCs) were derived directly from the primary screen, and both potency and efficacy values were used to identify compounds with robust bioactivity profiles. We screened the NIH Chemical Genomics Center (NCGC) Pharmaceutical Collection (NPC) and Mechanism Interrogation Plate (MIPE) small molecule collections of approved and investigational compounds against these cell lines; and measured metabolically active cells after 48 hours of compound treatment as a proxy for cell viability.
# Assay Submitter: Nathalia J. Martinez, National Center for Advancing Translational Sciences, National Institutes of Health, Rockville, MD, USA; email: natalia.martinez@nih.gov
# [1] Shen, M et al. Quantitative high-throughput phenotypic screening of pediatric cancer cell lines identifies multiple opportunities for drug repurposing. Oncotarget 2017 Dec 19;9(4):4758-4772. PMID 29435139.
# The cells were obtained from University of North Carolina (UNC), Pediatric Preclinical Testing Program (PPT), and Coriell Institute (CI).
# qHTS cell viability assay:
# Cells were assayed in growth media at a density of 500-1,000 cells/well. Five microliters of cells were dispensed into 1,536-well, white, solid-bottom, TC-treated plates (Greiner Bio One) using a multidrop dispenser and incubated at 37 degrees C, 5% CO2, under a humidified atmosphere for 5 hours. Twenty-three nanoliters of compounds and controls (neutral control DMSO or positive control bortezomib at final concentration of 2.3 µM) were subsequently transferred by Kalypsys pintool. For primary screens, the MIPE collection was tested at 11-point dilutions (final concentrations range from 0.78 nM to 46 µM) and the NPC collection at 8-point dilutions (final concentrations range from 0.59 nM to 46 µM). Compounds tested in follow-up screens were assayed at 11-point dilutions. Cells were incubated for 48 hours, followed by addition of 3 µL of CellTiter-Glo (Promega). After a 15 min incubation at room temperature, samples were analyzed for luminescence intensity using a ViewLux High-throughput CCD imager equipped with clear filters.
# % is scaled to controls: 0 for no effect and ±100 for the full control effect; potency is read from the fitted curve at half-maximal effect.
SMILES,"activity change, negative = cytotoxic",Potency
C[C@]12CC[C@H](O)CC1=CC[C@@H]1[C@H]2CC[C@]2(C)C(c3cccnc3)=CC[C@H]12,7.56% [at 16.1 µM],
CC(C)NCC(O)COc1ccc(COCCOC(C)C)cc1 (stereo not given),,inactive
CC(C=CC1=C(C)CCCC1(C)C)=CC=CC(C)=CC(=O)O,12.9%,
Nc1cccc(S(=O)(=O)N2CCCN(S(=O)(=O)c3ccc4c(c3)OCCO4)CC2)c1,3.5%,
COc1ccc(-c2oc3cc(OC)ccc3c2C(=O)c2ccc(C#N)cc2)cc1,-0.977%,
O=C(O)COCCN1CCN(C(c2ccccc2)c2ccc(Cl)cc2)CC1 (stereo not given),,inactive
CCOc1cc(C=C2C(=O)N(c3ccccc3)N=C2C)cc(Cl)c1OCC(=O)OC,1.78%,
O=C(O)CCc1ccc(NCc2cccc(Oc3ccccc3)c2)cc1,17%,
Cc1oncc1C(=O)Nc1ccc(C(F)(F)F)cc1,0.307%,
CCC(C)n1ncn(-c2ccc(N3CCN(c4ccc(OC[C@H]5CO[C@](Cn6cncn6)(c6ccc(Cl)cc6Cl)O5)cc4)CC3)cc2)c1=O (stereo not given in full),,inactive
O=S(=O)(N=Cc1c(O)ccc2ccccc12)c1cccs1,7.98%,
Nc1nc2c(ncn2COCCO)c(=O)[nH]1,,inactive
CCN(CC)CCCC(C)Nc1nc(C)cc(Nc2ccc3nc(C)cc(N)c3c2)n1 (stereo not given),10.4%,
NC(=O)c1ccc(-c2nc(-c3ccc4c(c3)OCCO4)c(-c3ccccn3)[nH]2)cc1,7.47%,
CNCc1ccc(-c2[nH]c3cc(F)cc4c3c2CCNC4=O)cc1,8.04%,
CC(C)OC(=O)C1=CN(C(=O)c2ccc(F)c(F)c2)CC(C)(C)c2c1[nH]c1ccccc21,-0.749%,
Cc1c(CN2CCN(C(=O)C(C)C)CC2)sc2c(N3CCOCC3)nc(-c3cnc(N)nc3)nc12,,1.87 µM (active)
CNC(=O)c1ccc(N2C(=S)N(c3ccc(C#N)c(C(F)(F)F)c3)C(=O)C2(C)C)cc1F,9.03%,
COc1cccc2cc(-c3nc(C4CCC(C(=O)O)CC4)n4ncnc(N)c34)[nH]c12 (stereo not given),-14%,
Cc1n[nH]c(C)c1Cc1sc2c(c1C(=O)N1C[C@H](O)CO1)c(=O)n(C)c(=O)n2CC(C)C,-0.93%,

SMILES,"activity change, negative = cytotoxic",Potency
NCCc1ccc(O)c(O)c1,15.3%,
O=c1[nH]cnc2[nH]ncc12,,inactive
CS(=O)(=O)c1ccc(C(=O)Nc2ccc(Cl)c(-c3ccccn3)c2)c(Cl)c1,17.9%,
CC(C)(C)NCC(O)c1ccc(O)c(CO)c1 (stereo not given),,inactive
NC(=O)c1ccc(I)c([N+](=O)[O-])c1,14.4%,
c1ccc([C@H]2CN3CCSC3=N2)cc1,,inactive
CCCCNc1cc(C(=O)O)cc(S(N)(=O)=O)c1Oc1ccccc1,,inactive
COc1nc(-c2ccc3c(c2)OCO3)n(-c2ccc(NC(=O)CSc3ccccc3)cc2)n1,15.8%,
Cc1[nH]c(=O)c(C#N)cc1-c1ccc2nccn2c1,,inactive
CC(C)(C)OC(=O)CN(Cc1ccc(Cl)cc1)Cc1ccc([N+](=O)[O-])s1,3.39%,
COc1ccc([C@@H]2CC(=O)c3c(O)cc(O[C@@H]4O[C@H](CO[C@@H]5O[C@@H](C)[C@H](O)[C@@H](O)[C@@H]5O)[C@@H](O)[C@H](O)[C@@H]4O)cc3O2)cc1O,,inactive
CN(C)c1ccc(Nc2nc(N)n(C(=O)c3c(F)cccc3F)n2)cc1,17.7%,
O=NN(CCCl)C(=O)NCCCl,,inactive
NS(=O)(=O)c1cc2c(cc1Cl)NC=NS2(=O)=O,,inactive
C[C@]12CCC(=O)C=C1CC[C@@H]1[C@@H]2[C@@H](O)C[C@@]2(C)[C@H]1CC[C@]2(O)C(=O)CO,24.4%,
Cc1ccc(N(CC2=NCCN2)c2cccc(O)c2)cc1,2.82%,
NC[C@H](O)c1ccc(O)c(O)c1,,inactive
C[C@H](NC(=O)Cc1cc(F)cc(F)c1)C(=O)N[C@@H]1C(=O)N(C)c2ccccc2-c2ccccc21,-29.8%,
COc1ccc(CCN2CCN(CCCc3ccccc3)CC2)cc1OC,12.2%,
CCCc1nn(C)c2c(=O)[nH]c(-c3cc(S(=O)(=O)N4CCN(C)CC4)ccc3OCC)nc12,9.6%,
